Results filed as inconclusive are left out. Entries that show only a call come without a potency. Values without a mark were called inactive. Activity calls are given as the source filed them. Calls follow the shape of the dose curve; as a rule, active = well fitted curve in the direction sought with a large enough effect; inconclusive = small, poorly fitted or top-dose-only effect, or another doubt; inactive = no such curve, though single readings can be large; an effect the other way counts as inactive or inconclusive.
Tests used:
[1] = system: KB-3-1; test: Cytotoxic Profiling of Annotated Libraries Using Quantitative High-Throughput Screening (AID 1296008); details: Five cell lines viability, CellTiter-Glo ATP luminescence, 48-72 h; max response: stronger effect = lower value; also: nearly all actives have a fitted effect of over 60% in size
Outline: (§1)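 Cytotoxicity was measured as CellTiter-Glo ATP luminescence, read after 10 min at room temperature. Compound treatment of the cells lasted 48 or 72 hr at 37 degrees Celsius in a qHTS format.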

[2] = system: NIH3T3; test: as above; details: Five cell lines viability, CellTiter-Glo ATP luminescence, 48-72 h; max response: stronger effect = lower value
Outline: as §1

[3] = system: C33A; test: Primary qHTS to identify gynecologic anti-cancer compounds using libraries of approved drugs and bioactive compounds (AID 1345084); details: Gynecologic cancer cell panel viability, ATPlite luminescence, 48 h; series mostly up to 57.5 µM; also: nearly all actives have a fitted effect of over 55% in size
Outline: (§2)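 Cytotoxicity screen measuring ATP content by luciferase luminescence. Each compound is applied at five concentrations for 48 h at 37 C with 5% CO2.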

[4] = system: CAOV3; test: as above; details: Gynecologic cancer cell panel viability, ATPlite luminescence, 48 h; series mostly up to 57.5 µM
Outline: as §2

[5] = system: CASKI; test: as above; details: Gynecologic cancer cell panel viability, ATPlite luminescence, 48 h; series mostly up to 57.5 µM
Outline: as §2

[6] = system: Es-2; test: as above; details: Gynecologic cancer cell panel viability, ATPlite luminescence, 48 h; series mostly up to 57.5 µM
Outline: as §2

[7] = system: HeLa; test: as above; details: Gynecologic cancer cell panel viability, ATPlite luminescence, 48 h; series mostly up to 57.5 µM
Outline: as §2

[8] = system: Hek293T; test: as above; details: Gynecologic cancer cell panel viability, ATPlite luminescence, 48 h, control line for the selectivity index; series mostly up to 57.5 µM
Outline: as §2

[9] = system: JEG-3; test: as above; details: Gynecologic cancer cell panel viability, ATPlite luminescence, 48 h; series mostly up to 57.5 µM
Outline: as §2

[10] = system: OV90; test: as above; details: Gynecologic cancer cell panel viability, ATPlite luminescence, 48 h; series mostly up to 57.5 µM
Outline: as §2
Potency is read from the fitted curve at half-maximal effect.

Row | SMILES | max response [1] [%] | Potency [2] | Potency [3] | Potency [4] | Potency [5] | Potency [6] | Potency [7] | Potency [8] | Potency [9] | Potency [10] | Potency [1] | outcome [1] | max response [2] [%]
1 | Cc1[nH]nc(C(F)(F)F)c1Cc1sc2c(c1C(=O)N1C[C@](C)(O)CO1)c(=O)n(C)c(=O)n2C(C)C | 1.3 | 13 µM (active) | inactive | inactive | inactive | inactive | inactive | inactive | inactive | inactive | – | – | –
2 | Cc1c[nH]c2nccc(Oc3c(F)cc(Nc4cc(Cl)nc(N)n4)cc3F)c12 | – | 10.3 µM (active) | inactive | inactive | inactive | 12.6 µM (active) | 7.94 µM (active) | – | – | inactive | 1.46 µM (active) | – | –
3 | C=C1C(=O)O[C@@H]2C/C(C)=C\C(=O)/C=C(\C)[C@@H](OC(=O)/C(C)=C\C)[C@H](O)[C@@H]12 | – | 10.1 µM (active) | 10 µM (active) | 7.94 µM (active) | inactive | 4.47 µM (active) | – | 7.94 µM (active) | 7.08 µM (active) | – | 11.4 µM (active) | – | –
4 | C[C@H]1C(=O)N2c3ccccc3[C@@]3(O)C[C@@H]4C(=O)N[C@](C)(c5nc6ccccc6c(=O)n54)N1[C@@H]23 | – | – | inactive | inactive | inactive | inactive | inactive | inactive | inactive | inactive | – | inactive | -0.721
5 | CCC(C)C(=O)O[C@H]1CCC=C2C=C[C@H](C)[C@H](CC[C@@H](O)C[C@@H](O)CC(=O)O)[C@H]21 (some centres not stated) | 7.29 | – | inactive | inactive | inactive | inactive | inactive | inactive | inactive | inactive | – | – | -16.9
6 | CC(=O)OC[C@@]12C(=O)C[C@@H](C)[C@]3(C[C@@H](c4ccoc4)O[C@H]3OC(C)=O)[C@H]1CCC[C@]21CO1 | -1.02 | – | inactive | inactive | inactive | inactive | inactive | inactive | inactive | inactive | – | – | 3.02
7 | Cc1ccc(S(=O)(=O)Nc2ccccc2N2CCCCC2)s1 | -18.9 | – | inactive | inactive | inactive | inactive | inactive | inactive | inactive | inactive | – | – | 2.48
8 | CC(=O)O[C@@H]1C[C@H](O)[C@@]23CO[C@H](O)[C@]1(C)C2C[C@@H](O)[C@]1(C)C3C(=O)[C@H](OC(C)=O)[C@@]2(C)[C@H](c3ccoc3)C[C@H]3O[C@]321 (some centres not stated) | – | 0.432 µM (active) | 1.12 µM (active) | 1.12 µM (active) | inactive | 0.501 µM (active) | – | 2.51 µM (active) | inactive | – | 0.137 µM (active) | – | –
9 | CNC(=S)NS(=O)(=O)c1cc(CCNC(=O)c2cc(Cl)ccc2OC)ccc1OC | -4.17 | – | inactive | – | inactive | inactive | inactive | inactive | inactive | – | – | – | -5.29
10 | CC/C=C\C/C=C\C/C=C\CCCCCCCC(=O)OCC(O)COC1OC(CO)C(O)C(O)C1O (configuration not stated) | – | – | inactive | – | inactive | inactive | inactive | inactive | inactive | inactive | – | inactive | -3.16
11 | CC[C@H](CO)Nc1nc(NCc2ccc(-c3ccccn3)cc2)c2ncn(C(C)C)c2n1 | – | 0.517 µM (active) | 1.26 µM (active) | – | 2.51 µM (active) | 0.794 µM (active) | 3.16 µM (active) | – | – | – | 0.116 µM (active) | – | –
12 | CCN1CCN(Cc2ccc(Nc3ncc(F)c(-c4cc(F)c5nc(C)n(C(C)C)c5c4)n3)nc2)CC1 | – | – | inactive | inactive | inactive | inactive | – | inactive | inactive | inactive | 6.51 µM (active) | – | 1.34
13 | CC(=O)OC1C(=O)C2(C)C(O)CC3OCC3(OC(C)=O)C2C(OC(=O)c2ccccc2)C2(O)CC(OC(=O)C(O)C(NC(=O)c3ccccc3)c3ccccc3)C(C)=C1C2(C)C (configuration not stated) | – | 0.092 µM (active) | inactive | – | – | 0.316 µM (active) | – | inactive | – | inactive | 0.0082 µM (active) | – | –

Reference: PubChem BioAssay (NCATS)
